MEKK2mut PB1 HTS – signal of MEK5 binding to mutant human MEKK2 PB1 domain. bead flow cytometry, Alexa488-MEK5 binding to MEKK2 mutant. percent response, % at 10 µM. 0.35% of 290,000 active. AID 1530; in the data active = percent response above about 24%, passing the limit was not always enough
MEKK2wt PB1 HTS – raises or lowers MEK5 binding to wildtype human MEKK2 PB1 domain; Q9Y2U5; bead flow cytometry, Alexa488-MEK5 binding to MEKK2 WT; actives lie on both sides; binding response (% of control), % at 10 µM; 1.1% of 290,000 active; AID 1531; in the data active = binding response below about 67% or above about 130%
MEKK3 PB1 HTS – raises or lowers MEK5 binding to the human MEKK3 PB1 domain. Q99759. bead-based flow cytometry, Alexa488-MEK5 binding to MEKK3; actives lie on both sides; 0 = blocked by unlabeled MEK5, 100 = vehicle. binding response (% of control), % at 10 µM. 1.4% of 290,000 active. AID 1529;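 active = binding response more than 3 SD above or below the average of its plate-row segment, actives on both sides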;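 also: Alexa488 bead fluorescence after subtracting the streptavidin-only scavenger bead signal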
GRK2 inh – inhibitors of human GRK2 displacing RNA aptamer; P25098; bead flow cytometry, FAM-aptamer displacement from GRK2; inhibition of aptamer binding, % at 10 µM; AID 488847; 0.59% of 330,000 active;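 active = inhibition of aptamer binding above 40%, roughly 3 SD of noise, on plates passing a quality check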;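 also: median bead fluorescence of bound FAM aptamer so fluorescent compounds give negative values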
Target sequence (P25098 whole entry, looked up): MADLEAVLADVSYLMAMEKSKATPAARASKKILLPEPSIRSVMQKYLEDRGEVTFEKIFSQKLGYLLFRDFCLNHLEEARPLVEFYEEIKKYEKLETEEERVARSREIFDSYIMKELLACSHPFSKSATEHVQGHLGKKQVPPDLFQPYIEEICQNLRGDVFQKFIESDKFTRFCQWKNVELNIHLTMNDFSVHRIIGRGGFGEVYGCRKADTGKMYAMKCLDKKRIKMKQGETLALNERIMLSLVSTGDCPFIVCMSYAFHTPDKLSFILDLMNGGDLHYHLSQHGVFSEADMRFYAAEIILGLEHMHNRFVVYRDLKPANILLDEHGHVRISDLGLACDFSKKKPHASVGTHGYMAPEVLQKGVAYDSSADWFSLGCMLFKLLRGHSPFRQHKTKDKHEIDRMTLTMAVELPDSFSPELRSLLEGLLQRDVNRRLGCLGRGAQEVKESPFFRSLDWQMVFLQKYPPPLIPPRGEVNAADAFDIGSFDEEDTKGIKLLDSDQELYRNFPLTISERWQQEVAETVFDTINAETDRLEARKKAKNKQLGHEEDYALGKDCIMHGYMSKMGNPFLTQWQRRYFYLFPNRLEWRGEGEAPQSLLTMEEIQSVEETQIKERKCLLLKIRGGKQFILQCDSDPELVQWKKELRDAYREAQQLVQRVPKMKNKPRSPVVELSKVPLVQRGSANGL
MEKK2wt confirm – raises or lowers MEK5 binding to wildtype human MEKK2, retest; shares compounds with MEKK3 PB1 HTS; bead flow cytometry, Alexa488-MEK5 binding to MEKK2 WT; actives lie on both sides; binding response (% of control), % at 10 µM; 2.4% of 5,900 active; in the data active = binding response below about 16% or above about 210%; inactive = in between
MEKK2mut confirm – signal of MEK5 binding to mutant human MEKK2, retest. shares compounds with MEKK3 PB1 HTS. bead flow cytometry, Alexa488-MEK5 binding to MEKK2 mutant. percent response, % at 10 µM. 2% of 5,900 active; in the data active = percent response mostly above about 71%, no sharp cut-off; inactive = mostly below about 38%;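 also: higher means compound restores mutant binding toward wildtype level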
MEKK3 confirm – confirmation of inhibitors of MEK5 binding to human MEKK3 | shares compounds with MEKK3 PB1 HTS | binding response (% of control), % at 10 µM | 1.8% of 5,900 active | bead flow cytometry, Alexa488-MEK5 binding to MEKK3; hits give low values | AID 1894;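 active = binding response below 72% of control, or above a set upper limit, though filed actives all read lower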;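 also: 100% = DMSO only wells and 0% = binding blocked by excess unlabeled MEK5; lower values mean stronger disruption of MEK5 binding to MEKK3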
* = called active by the depositor; · = no result shown; [ ] = remark or other dose. In the library only some 2.5% were active in any assay of this set; here they are far more common.

SMILES	MEKK2mut PB1 HTS	MEKK2wt PB1 HTS	MEKK3 PB1 HTS	GRK2 inh	MEKK2wt confirm	MEKK2mut confirm	MEKK3 confirm
Nc1ccc(Cc2ccc(N)c(O)c2)cc1O	0.0	103.0	108.0	·	·	·	·
CC1=C(C(=O)OCc2ccccc2)C(c2ccccc2OC(F)F)NC(=O)N1 (stereo not drawn)	5.0	104.0	96.0	0.0	·	·	·
O=C(NCc1cccs1)C(=O)c1c[nH]c2ccccc12	-3.0	88.0	83.0	0.0	·	·	·
COc1cc(/C=N/NC(=O)C[n+]2ccccc2)cc(OC)c1OC(C)=O	-30.0	60.0*[inhibitor]	73.0*[inhibitor]	0.0	86.0	-11.0	82.0
CCOc1ccc2c(c1)c(N=NC(=N)N)c(O)n2C	1.0	104.0	128.0*	0.0	107.0	4.0	104.0
O=C(Nc1nccs1)c1ccc(-c2ccc(Cl)cc2)o1	-26.0	3.0*[inhibitor]	3.0*[inhibitor]	3.0	105.0	0.0	99.0
C=CCOc1ccc(/C=C2\N=C(C)OC2=O)cc1OC	-6.0	53.0*[inhibitor]	61.0*[inhibitor]	3.0	103.0	3.0	101.0
O=C(Cc1ccccc1)NCC(=O)N1CCC2(CC1)NCCc1[nH]cnc12	11.0	108.0	106.0	0.0	·	·	·
CCOC(=O)c1ccc(Nc2ccc(-c3ccc(OC)c(OC)c3)nn2)cc1	·	·	·	1.0	·	·	·
O=C(NCc1ccccc1)C(=O)NCC1OCCN1C(=O)c1cccs1 (stereo not drawn)	0.0	103.0	132.0*	6.0	99.0	0.0	102.0
CCOc1ccc(-c2nnc3ccc(SCC(=O)Nc4nc5ccc(C)cc5s4)nn23)cc1	0.0	98.0	113.0	3.0	·	·	·
Cc1nc2c3cc(F)ccc3n(Cc3ccccc3)c2s1	-1.0	111.0	155.0*	0.0	104.0	7.0	105.0
c1ccc(COc2ccccc2CNc2nn[nH]n2)cc1	-9.0	72.0	67.0*[inhibitor]	2.0	103.0	-1.0	103.0
C(=N\Nc1nc2ccccc2[nH]1)/c1ccccc1	-9.0	102.0	103.0	0.0	·	·	·
CS(=O)(=O)N(CCc1ccccc1)CC(=O)N1CCN(c2ccccc2)CC1	-3.0	94.0	99.0	0.0	·	·	·
COc1ccccc1N(CN1C(=O)c2ccccc2C1=O)C(=O)c1cccc(C)c1	0.0	107.0	141.0*	3.0	-3.0*[inhibitor]	2.0	103.0
CCN(CCNC(=O)C1CCCN(Cc2nc(-c3ccc(OC)cc3)oc2C)C1)c1ccccc1 (stereo not drawn)	12.0	134.0	106.0	0.0	·	·	·
C#CCOCCOCCOCCNc1nc(N2CCN(C(=O)C(Cc3ccc(O)cc3)n3cc(C(N)CC(C)C)nn3)CC2)nc(N2CCN(C(=O)C(Cc3cc4ccccc4[nH]3)n3cc(C(N)Cc4ccc(O)cc4)nn3)CC2)n1 (stereo not drawn)	112.0*	258.0*	117.0	0.0	221.0*	86.0*	118.0
CCOc1ccccc1N(C(=O)c1snc(C(N)=O)c1N)C(C(=O)NCC1CCCO1)c1ccc2ncccc2c1 (stereo not drawn)	0.0	97.0	100.0	3.0	·	·	·
COc1cc(/C=N/NC(=O)c2cc3ccccc3cc2O)ccc1OCCN1CCCCC1	43.0	229.0*	110.0	0.0	207.0*	82.0*	107.0
OC(CN1CCCCC1)Cn1c2ccccc2c2cc(Br)ccc21 (stereo not drawn)	35.0*	161.0*	114.0	0.0	157.0	27.0	108.0
CCOc1ccc(-c2cn(CCC#N)cn2)cc1	-1.0	101.0	103.0	1.0	·	·	·
O=C(CSc1nnc(CNc2ccc(F)cc2)o1)OC1CCCCC1	-16.0	2.0*[inhibitor]	2.0*[inhibitor]	3.0	95.0	-3.0	99.0
O=C(Oc1ccc(OC(=O)c2ccco2)c(S(=O)(=O)c2ccc(Br)cc2)c1)c1ccco1	-2.0	100.0	101.0	3.0	·	·	·
Cc1onc(-c2ccccc2)c1C(=O)NCCN1CCOCC1	·	·	·	1.0	·	·	·
SMILES	MEKK2mut PB1 HTS	MEKK2wt PB1 HTS	MEKK3 PB1 HTS	GRK2 inh	MEKK2wt confirm	MEKK2mut confirm	MEKK3 confirm
CCc1ccc(-c2nc(CN3CCC(C(=O)NCc4ccc(F)cc4)CC3)c(C)o2)cc1	13.0	145.0*	104.0	0.0	117.0	3.0	104.0
CCOc1ccc(C2c3[nH]c4ccccc4c3C[C@H]3C(=O)N(C4CC4)CC(=O)N23)cc1OC (stereo partly drawn)	4.0	106.0	103.0	0.0	·	·	·
O=C(CN1CC(c2ccccc2)CC1=O)N/N=C/c1cc(Br)ccc1O (stereo not drawn)	0.0	106.0	141.0*	2.0	97.0	-10.0	100.0
CCc1ccc(CCN2C(=O)c3ccccc3C2=O)nc1	-31.0	75.0	75.0*[inhibitor]	2.0	97.0	-4.0	101.0
COc1ccccc1-c1noc(COC(=O)c2ccc(Br)o2)n1	·	·	·	2.0	·	·	·
COC(=O)c1sccc1NC(=O)CSCC(=O)O	-2.0	98.0	99.0	0.0	·	·	·
Cc1ccc(-c2nnc(-n3nc(C)cc3C)c3ccccc23)cc1	0.0	104.0	137.0*	7.0	95.0	-5.0	100.0
CC(C)Oc1ccc(C(=O)Nc2cccc3cccnc23)cc1	2.0	98.0	102.0	0.0	·	·	·
COC(=O)CCC(=O)OC1(C)C(=O)C2=CN(CCCOC(C)C)C(c3ccc(OC)cc3)=CC2=C(Br)C1=O (stereo not drawn)	1.0	-8.0*[inhibitor]	90.0	12.0	95.0	-4.0	93.0
Cc1ccc(-c2nc(N)sc2CC(=O)OCC(=O)N2C(C)CCCC2C)cc1 (stereo not drawn)	1.0	111.0	140.0*	2.0	98.0	-5.0	101.0
Cc1ccc(CC2S/C(=C(/C#N)C(=O)NCc3ccco3)N(c3ccccc3)C2=O)cc1 (stereo not drawn)	-9.0	89.0	91.0	0.0	·	·	·
O=C(Nc1ccc(Cl)c(C(F)(F)F)c1)c1ccncc1	-46.0	5.0*[inhibitor]	2.0*[inhibitor]	2.0	103.0	-7.0	103.0
O=C(Nc1ccc(O)cc1)/C(=C\c1ccncc1)NC(=O)c1ccccc1	-5.0	94.0	100.0	1.0	·	·	·
CCOC(=O)c1sc(N)c(C#N)c1CSc1nnc(C2CCCCC2)n1N	-20.0	-1.0*[inhibitor]	0.0*[inhibitor]	0.0	98.0	2.0	103.0
COC(=O)c1cc(NC(=O)c2ccccc2)c(=O)oc1/C=C/Nc1ccc(Oc2ccccc2)cc1	734.0*	218.0*	85.0	·	87.0	-30.0	73.0
CC(C)Oc1ccc(CNC(=O)Cn2c(=O)oc3ccccc32)cc1	5.0	113.0	105.0	22.0	·	·	·
Cc1cc(Cl)ccc1OCCCC(=O)N1CCN(C)CC1	2.0	96.0	97.0	0.0	·	·	·
O=C(Cn1cnc2ccccc2c1=O)Nc1nnc(C2CC2)s1	28.0	117.0	109.0	1.0	·	·	·
CN1C/C(=C/c2ccncc2)C(=O)/C(=C/c2ccncc2)C1	3.0	100.0	101.0	2.0	·	·	·
O=C(NC(Cc1ccccc1)C(=O)O)c1ccc(S(=O)(=O)N2CCCC2)cc1 (stereo not drawn)	-6.0	94.0	93.0	0.0	·	·	·

Bioassay records deposited in PubChem BioAssay by NMMLSC.
